HT1080 IDH1KD tx: kills HT-1080 cells with IDH1 knockdown. HT-1080 IDH1 knockdown viability, ATP luminescence, 48 h. Potency, µM (doses to about 46.1 µM), without a hit: at the highest dose activity, negative = toxicity, usual class: cytotoxic. 360,000 compounds, 2% hits. AID 686971;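 note: potency is the fitted concentration of half-maximal effect; 0% = DMSO wells and -100% = cell-free medium wells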
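Using the IDH1-knockdown HT-1080 line run in the same batch and compound series as the NT line, viability after 48 h at 37 °C was determined by CellTiter-Glo luminescence and expressed as % activity.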
TDP1 cell noCPT: qHTS for Inhibitors of human tyrosyl-DNA phosphodiesterase 1 (TDP1): qHTS in cells in absence of CPT; 420,000 compounds, 15% hits; DT40 Tdp1-/- hTDP1 cells, no CPT, ATP luminescence, 48 h; Potency, µM (series often up to 46.2 µM), without a hit: at the highest dose activity change, negative = growth inhibition, usual class: inhibitors; note: potency is the fitted concentration of half-maximal effect; nearly all actives have a fitted effect of over 55% in size
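Cells were dispensed at 400 per well, compounds added by pin tool, plates incubated ≥48 hr at 37 °C, then CellTiter-Glo added for 30 min at room temperature before luminescence reading. Line: DT40 Tdp1-/- complemented with hTDP1; camptothecin omitted.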
DT40 TDP1 CPT: DT40-hTDP1 cell growth loss with CPT. 420,000 compounds, 12% hits. chicken DT40 Tdp1-/-;hTDP1 cells + 20 nM CPT, ATP luminescence, 48 h. Potency, µM (highest dose often 46.2 µM), for inactives: at the top dose activity change, negative = growth inhibition, usual class: inhibitors; note: potency is the fitted concentration of half-maximal effect; nearly all actives have a fitted effect of over 55% in size
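Chicken DT40 Tdp1-/- cells complemented with human TDP1, 400 cells/well, exposed to compounds plus 20 nM camptothecin for at least 48 h at 37 C; viability read as ATP content by CellTiter-Glo luminescence.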
IL1B secr inh: inflammasome signaling inhibition, IL-1 beta readout; activity change, % at 57.5 µM; THP-1 LPS/ATP IL-1B secretion, AlphaLISA, 16 h; stronger effect = lower value; 360,000 compounds, 4.7% hits; in the data active = activity change below about -50%; inconclusive = mostly about -30% to -49%
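Secreted IL-1B measured by AlphaLISA bead assay after 16 h compound exposure of THP-1 cells; compounds (final up to 57.5 uM) added 1 h before LPS (250 ng/mL) and ATP (1.25 mM) stimulation; lower signal means less secretion.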
HT1080NT lethal: kills 2HG-producing HT-1080-NT fibrosarcoma cells; HT-1080-NT fibrosarcoma viability, CellTiter-Glo ATP luminescence, 48 h; Potency, µM (doses to about 46.1 µM), without a hit: at the highest dose activity, negative = less viability, hits mostly cytotoxic; 360,000 compounds, 1.6% hits; AID 686970;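 note: NT is the 2HG producing partner of a matched IDH1 knockdown line; potency is the fitted concentration of half-maximal effect; 0% = DMSO-treated cells and -100% = media-only wells without cells; nearly all actives have a fitted effect of over 55% in size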
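750 cells/well, RPMI + 5% FBS; 2 h settle, compound pin-transfer, 48 h at 37 degrees C. CellTiter-Glo 10 min RT, luminescence. Normalized to DMSO and media-only wells.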
Active calls of the source: *; ? = inconclusive; . = not tested or not shown. An excerpt weighted towards active compounds, which were near 19% of everything screened. Unless noted, calls come from the whole dose curve; as a rule, active = well fitted curve in the direction sought with a large enough effect; inconclusive = small, poorly fitted or top-dose-only effect, or another doubt; inactive = no such curve, though single readings can be large; an effect the other way counts as inactive or inconclusive. Unless noted, % is set by controls: 0 for no effect and ±100 for the full control effect.

SMILES | HT1080 IDH1KD tx | TDP1 cell noCPT | DT40 TDP1 CPT | IL1B secr inh | HT1080NT lethal
COc1ccc(C)cc1NC(=O)CN1C(=O)COc2ccc(S(=O)(=O)NC3CCCC3)cc21 | . | -27% | 2% | . | .
O=C(Nc1cccc(C(=O)N2CCOCC2)c1)C1CCCCC1 | 1% | 4% | 8% | . | -1%
Oc1ccc(CN2CCCc3ccccc32)c2cccnc12 | ? | 4.6µM* | 3.7µM* | 34 | -28%
Cc1ccc(S(=O)(=O)N2CCC[C@H]2C(=O)OCC(=O)N2CCc3ccccc32)cc1 | 11% | -3% | -11% | -6 | 14%
Cc1nc2c(-c3ccccc3)cnn2c(N)c1-c1ccccc1 | ? | ? | -28% | -78* | ?
COc1cccc(-c2cc3nc(-c4ccccc4)cc(N4CCN(C(=O)c5ccoc5)CC4)n3n2)c1 | ? | 5.2µM* | 7.3µM* | -13 | -18%
CCOC(=O)c1cc2c(=O)n3cccc(C)c3nc2n(CCOC)c1=NC(C)=O | 2% | -29% | -10% | . | -1%
COc1cccc(CN2C(=O)NC(C)(C3CCN(Cc4ccc(C)o4)CC3)C2=O)c1OC (stereo not drawn) | . | -5% | -5% | . | .
Cc1cc(N2CCN(C)CC2)nc2ccc(NC(=O)c3cccnc3Cl)cc12 | -1% | 5% | -12% | -21 | -5%
O=C1C(CN2CCCC2)CCCC1CN1CCCC1 (stereo not drawn) | ? | 0.52µM* | 0.52µM* | -8 | 7%
CCC(C)NC(=O)C1CCN(S(=O)(=O)c2ccc3c(c2)CCCN3C(C)=O)CC1 (stereo not drawn) | . | -10% | -6% | . | .
Brc1ccc(CNCCCSc2ncccn2)cc1 | -13% | 16µM* | 15µM* | -1 | -13%
COc1cccc(N(CC(=O)Nc2ccc3c(c2)OCO3)S(=O)(=O)c2ccccc2)c1 | -10% | ? | ? | ? | -13%
Cc1ccc(C(=O)Nc2cccc(C(=O)N/N=C/c3ccc(O)cc3)c2)cc1 | -15% | -27% | -7% | -7 | -15%
Cc1cc(C)n(CC(=O)N2CCCC(N3CCN(c4ccc(F)cc4)CC3)C2)n1 (stereo not drawn) | -3% | 0% | -14% | -1 | 0%
COc1cccc2cc(C(=O)Nc3ccccc3Cl)/c(=N/NS(=O)(=O)c3ccccc3)oc12 | 18% | 13% | -7% | 0 | 16%
C[n+]1ccc(/C=N/Nc2nc(Cl)c(C#N)c(Cl)c2Cl)cc1 | -10% | ? | ? | -59* | ?
CC(=O)Oc1c(C)c(=O)n(C)c2ccccc12 | -20% | -2% | -14% | -89* | 13%
CCn1c(SC(C)C)nnc1-c1cc(-c2ccccc2)sc1N | -12% | 16µM* | ? | -6 | 0%
CC(=O)OCC(=O)[C@@]1(O)CCC2C3CCC4=CC(=O)CC[C@]4(C)C3C(O)C[C@]21C (stereo partly drawn) | . | -28% | 12% | . | .
COc1ccc(N(CC(=O)NCc2ccncc2)S(=O)(=O)c2ccccc2[N+](=O)[O-])c(OC)c1 | 14% | 1% | -2% | 19 | 0%
O=C1NC[C@H](Cc2ccc(O)cc2)N(C[C@@H]2CCCN2C[C@H](Cc2ccccc2)N2C[C@H](Cc3ccc(O)cc3)N(CC3CCCCCC3)C(=O)C2=O)C1=O | -18% | ? | ? | -56* | -29%
N/C(=N/O)C(c1ccccc1)c1ccccc1 | -1% | 5% | -114% | 28 | 3%
C[C@@H]1[C@@H](Sc2ccccc2)CC(=O)O[C@@H]1c1ccc(-c2ccccc2)cc1 | ? | 7.3µM* | 8.2µM* | -102* | ?
CN(C)S(=O)(=O)c1ccc(C(=O)Nc2ccnn2C2CCCCC2)cc1 | -6% | 16µM* | ? | 11 | -10%
SMILES | HT1080 IDH1KD tx | TDP1 cell noCPT | DT40 TDP1 CPT | IL1B secr inh | HT1080NT lethal
O=c1oc2ccccc2c(Nc2ccc(Cl)cc2)c1[N+](=O)[O-] | -27% | 13µM* | ? | -24 | ?
Cc1cccc(NC(=S)NNc2cccc(Cl)c2)c1 | ? | 18µM* | 16µM* | -9 | 23µM*
CCN(CC)c1c(C)nc2ccc(C(=O)Nc3cc(-c4ccccc4)ccc3OC)cn12 | ? | 18µM* | ? | ? | ?
Cc1nnn(-c2nonc2N)c1C(=O)N/N=C/c1ccccc1O | 8.2µM* | 4.6µM* | 4.1µM* | 31 | 6.5µM*
CCCCc1ccc(NC(=O)CN(C)CC(=O)Nc2ccccc2Cl)cc1 | -12% | 23µM* | ? | -74* | -21%
CC(=O)NC(CC(=O)NCCCn1ccc2ccccc21)c1ccccc1 (stereo not drawn) | 0% | -19% | -1% | -4 | -12%
C/C(=N\NC(=O)c1ccncc1)C12CC3CC(CC(C3)C1)C2 | 12% | ? | -17% | 2 | 2%
COC(=O)c1cc(Nc2cc(C)c3ccc(O)cc3n2)cc(C(=O)OC)c1 | -9% | -27% | ? | -65* | -1%
COc1cc(/C=N/NC(=S)NC(C)C)ccc1OCC(=O)Nc1c(C)cc(C)cc1C | -21% | 7.3µM* | 7.3µM* | 28 | -21%
Cn1c(C(=O)NCc2ccccc2)cc2oc3ccccc3c21 | ? | -29% | -13% | ? | ?
CCOCCn1ccc2c(OCC(=O)Nc3cc(OC)ccc3OC)cccc2c1=O | -1% | 9.2µM* | ? | -11 | -4%
O=C(NCCO)c1ccc2nc(-c3ccco3)c(-c3ccco3)nc2c1 | -16% | 21µM* | ? | -6 | -19%
CCc1nnc2sc(-c3cc(-c4ccccc4)nc4ccccc34)nn12 | 23% | ? | 35µM* | 14 | -2%
O=C(N/N=C/c1cccc(O)c1)c1ccc(COc2ccccc2Br)cc1 | -21% | ? | ? | -68* | -14%
CC(C)=CCOc1ccc([C@@H]2COc3c(ccc4c3C=CC(C)(C)O4)C2)c(O)c1 | ? | 21µM* | 16µM* | -20 | ?
CCOC(=O)C1=CCN(S(=O)(=O)c2ccc(C)cc2)C1c1ccc(C)cc1 (stereo not drawn) | -15% | ? | ? | 87 | -18%
Cc1ccc(NC(=O)c2ccc3c(c2)OCCO3)cc1C | -9% | ? | -10% | -50* | 0%
CCCc1nc(SCC(=O)Nc2cc(C)on2)c2c(=O)n(C)c(=O)n(C)c2n1 | 2% | ? | ? | 22 | 9%
CC(=O)c1c(C(C)=O)c(C)n(NC(=O)c2ccc(Cl)cc2)c1C | -7% | 2% | ? | 5 | -5%
CN(Cc1c(C(=O)N/N=C/c2cccc(O)c2)nnn1-c1nonc1N)C1CCCCC1 | 0% | -11% | -8% | -1 | 0%
O=C(O)[C@@H]1CCCN1S(=O)(=O)c1cccc2cccnc12 | 14% | 0% | -14% | 22 | -25%
O=C(CCn1c(=O)c2cccn2c2ccc(F)cc21)NCc1cccc(F)c1 | 5% | ? | ? | -14 | 27%
COc1ccccc1C(=O)Nc1c(C(=O)Nc2ccccc2F)oc2ccccc12 | . | 26µM* | 21µM* | . | .
